Results published in the supplement of paper PMC9925115.

Tested on: FLX1 + dox-induced PRKAR1A G325D
Assay: difference in log2 fold change of viability vs plate median (dox-induced PRKAR1A G325D minus uninduced); higher = compound less effective when PKA is inhibited
Settings: concentration: not stated (2 or 5 uM); 5 days
Protocol: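 For each plate a log2 fold change vs the plate median was derived, and the values without dox were subtracted from those with dox, averaged over three biological replicates.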

| SMILES | difference in log2 fold change of viability |
| --- | --- |
| CCOc1cc2ncc(C#N)c(Nc3ccc(F)c(Cl)c3)c2cc1NC(=O)/C=C/CN(C)C [Pelitinib (EKB-569)] | 0.0327 |
| Cc1cc(Nc2nc(N[C@@H](C)c3ccc(F)cc3)c(C#N)cc2F)n[nH]1 | -0.0432 |
| N[C@@H]1CCCN(c2c(/C=C3\SC(=O)NC3=O)cccc2-c2ccccc2)C1 | 0.132 |
